Test results taken from PMC4666376, “Characterisation of aptamer–target interactions by branched selection and high-throughput sequencing of SELEX pools”.

What follows are sequences tested against PAI-1 wild type, active (human, UniProt P05121 24-402) (assay: branched SELEX with high-throughput sequencing; PAI-1 immobilised on polyclonal anti-PAI-1 antibody; HBS (10 mM HEPES pH 7.4, 140 mM NaCl), 2 mM MgCl2, 2 mM CaCl2, 0.1% BSA; RNA pool 100 nM; PAI-1 captured on antibody-coated wells; 45 min; binding temperature not stated (PAI-1 capture at room temperature); high values mean tight binding). Conditions: protein: recombinant; tags: N-terminal His6; structured_RNA; 2'-F pyrimidines.
Chain of PAI-1 wild type, active (P05121 24-402): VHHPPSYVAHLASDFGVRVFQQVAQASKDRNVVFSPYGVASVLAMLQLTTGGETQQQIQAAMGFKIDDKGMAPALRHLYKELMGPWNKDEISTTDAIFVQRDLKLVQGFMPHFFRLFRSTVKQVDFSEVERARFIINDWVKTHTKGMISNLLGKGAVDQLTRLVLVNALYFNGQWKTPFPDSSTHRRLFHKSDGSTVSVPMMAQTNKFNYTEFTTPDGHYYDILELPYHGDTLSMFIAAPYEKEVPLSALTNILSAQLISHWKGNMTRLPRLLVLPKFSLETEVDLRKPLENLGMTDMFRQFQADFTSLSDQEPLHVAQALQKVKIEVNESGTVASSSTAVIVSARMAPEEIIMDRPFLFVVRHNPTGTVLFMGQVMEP
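Also: Pool frequency after one selection round with this target divided by frequency before selection.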

Sequence	binding signal [enrichment factor]
GGGGCCACCAACGACAUUAAGUUCGUCCCGCAUGGUACGAUGCGGGUCUAUGCGUUGAUAUAAAUAGUGCCCAUGGAUC	6.47
GGGGCCACCAACGACAUUGCGCUACGAUCAAAACACGUAGUAGUGCAACGAAUGUUGAUAUAAAUAGUGCCCAUGGAUC	0.29
GGGGCCACCAACGACAUUAGCAGUCGUAGGCCGUAAUGGCUGACCUGUAUGACGUUGAUAUAAAUAGUGCCCAUGGAUC	0.68
GGGGCCACCAACGACAUUGCGCGAAGCGCUUACGCGUGUUGAUCGAAUGUUGUUGAUAUAAAUAGUGCCCAUGGAUC	1.4
GGGGCCACCAACGACAUUACGAACUUGUAGGCACGAAUACGCCGACCUCUAAUGUUGAUAUAAAUAGUGCCCAUGGAUC	1.25
GGGGCCACCAACGACAUUGGUAAUGGUGUGAAUUAACCUUAAGCCUAUUGGUUGUUGAUAUAAAUAGUGCCCAUGGAUC	0.22
GGGGCCACCAACGACAUUGAGUCUAGACAAAAUUGUCUUAAGUUCGUCUUAAUGUUGAUAUAAAUAGUGCCCAUGGAUC	7.89
GGGGCCACCAACGACAUUCUACGUCGUAGUCGCUUAGCGAUGACCGUUAGAUGUUGAUAUAAAUAGUGCCCAUGGAUC	0.74
GGGGCCACCAACGACAUUUUGUAGGUGUCAACUACCGACCGUCGUUUGCAUUAGUUGAUAUAAAUAGUGCCCAUGGAUC	1.24
GGGGCCACCAACGACAUUUGUCAACAUAACGUAGAGCAAUUACAGCUCGAUCAGUUGAUAUAAAUAGUGCCCAUGGAUC	3.13
GGGGCCACCAACGACAUUGUCGUAGCCGGACUCCACCGGUGACCAAUGAGCGUUGAUAUAAAUAGUGCCCAUGGAUC	0.57
GGGGCCACCAACGACAUUGACCAUGUAGGACUUAAAGUCUGACCACAAUGUGUGUUGAUAUAAAUAGUGCCCAUGGAUC	0.6
GGGGCCACCAACGACAUUUACGCACCGUAGACUUAAUAGUCGAUUAGUACAUGUUGAUAUAAAUAGUGCCCAUGGAUC	1.19
GGGGCCACCAACGACAUUCGCACUGUAGCUAUGUGGAUAGCGACCAGAAUUUCGUUGAUAUAAAUAGUGCCCAUGGAUC	2.51
GGGGCCACCAACGACAUUGUCGUAGGCGUCAUAUUAUACUUACGCUGACCAAUGUUGAUAUAAAUAGUGCCCAUGGAUC	2.09
GGGGCCACCAACGACAUUUGACAUCGUAGGCAAAAAAGCUGACUGUUCAGAUUGUUGAUAUAAAUAGUGCCCAUGGAUC	2.86
GGGGCCACCAACGACAUUCUAGUCUGGUAGCAAUACCUAAGUUCGUCUAGAAAGUUGAUAUAAAUAGUGCCCAUGGAUC	0.89
GGGGCCACCAACGACAUUGACCCGUAGUGUCUUACUACGACUUGUAGAUGUUGUUGAUAUAAAUAGUGCCCAUGGAUC	0.5

Sequence	binding signal [enrichment factor]
GGGGCCACCAACGACAUUCACACAACGUAGGCUCGUGAGCCGAUCAGUGAUUAGUUGAUAUAAAUAGUGCCCAUGGAUC	0.81
GGGGCCACCAACGACAUUGAACUUGUAGUACCUGUAUUGGGUAUGACCUCAGUGUUGAUAUAAAUAGUGCCCAUGGAUC	1.61
GGGGCCACCAACGACAUUUGGCGAGAUGCCAUCUUUACCUUAAUAGGUAGUUCGUUGAUAUAAAUAGUGCCCAUGGAUC	2.77
GGGGCCACCAACGACAUUGUAGCAUAAUCAACCUGCGACUGUCGUGUGAUAAGGUUGAUAUAAAUAGUGCCCAUGGAUC	1.02
GGGGCCACCAACGACAUUGUCGUAGGACGUGAGUGUCUGACCGAUGUAGUUGGGUUGAUAUAAAUAGUGCCCAUGGAUC	0.65
GGGGCCACCAACGACAUUCGGGACUACGUAGGCGGAUUCGCCGAUUACCCGUUGUUGAUAUAAAUAGUGCCCAUGGAUC	0.7
GGGGCCACCAACGACAUUAUGAGCCCUAUCUAUCGACCGAUCAUGUCACGUAGGUUGAUAUAAAUAGUGCCCAUGGAUC	1.38
GGGGCCACCAACGACAUUGAGUCUCCUACACGCGUAGGUAAGUUCGUCUCAUUGUUGAUAUAAAUAGUGCCCAUGGAUC	3.79
GGGGCCACCAACGACAUUACAUACCGUAGGGCAGAUCGCCUGACUAGUAAUACGUUGAUAUAAAUAGUGCCCAUGGAUC	0.24
GGGGCCACCAACGACAUUGUUGAGCGCUGAGUUUCUGCGUUAGUUCUGUCAAUGUUGAUAUAAAUAGUGCCCAUGGAUC	3.37
GGGGCCACCAACGACAUUCGUAACGUAGGGAGUAUUCCCGAUCAGAAUGUACAGUUGAUAUAAAUAGUGCCCAUGGAUC	0.36
GGGGCCACCAACGACAUUACGUAGCUGGGUUUCACCAGCGAUUAGUUGUUGAUAUAAAUAGUGCCCAUGGAUC	0.7
GGGGCCACCAACGACAUUUCGCAGCUUCGUAGUACAGGCGCAAGUUGACACAUGUUGAUAUAAAUAGUGCCCAUGGAUC	1.47
GGGGCCACCAACGACAUUAUUUUCCGGUCGUUUAGGUGUUCAACACUCCGGAUGUUGAUAUAAAUAGUGCCCAUGGAUC	8.72
GGGGCCACCAACGACAUUGACUAGACAUGAUGUUGCAUGUCACCAUGUAAAAUGUUGAUAUAAAUAGUGCCCAUGGAUC	0.92
GGGGCCACCAACGACAUUCACCACGUAGUGAAACUUUCACGACUAGAAUGUAAGUUGAUAUAAAUAGUGCCCAUGGAUC	0.74
GGGGCCACCAACGACAUUUCCGUGAGGAUCUAUGUUGUGGAAAACAACAGUUCGUUGAUAUAAAUAGUGCCCAUGGAUC	1.09
